Data: PubChem BioAssay AID2685 (National Center for Advancing Translational Sciences (NCATS), 2010)
Out of some 320,000 compounds screened, about 2,100 (0.66%) were called active. About 53% were inconclusive and are not listed. Calls follow the shape of the dose curve; as a rule, active = well fitted inhibition curve with a large enough effect in the signal ratio, with a control signal flat (not every such curve was filed as active); inconclusive = small, poorly fitted or top-dose-only effect, or effect the other way, or a change in a side signal; inactive = flat fitted curve, though single readings scatter; the % refers to the signal ratio. The full list was thinned out, with actives kept by preference.

Assay: qHTS Assay for Lipid Storage Modulators in Drosophila S3 Cells;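 as to cell number change: cells counted by Cell Tracker Red CMTPX staining in the red channel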; as to lipid storage change, negative = inhibition: % is scaled to controls: 0 for no effect and ±100 for the full control effect
Settings: BODIPY lipid droplet fluorescence, 18-24 h, cells fed with added oleic acid; cell number change: measured here: cell count max response; series mostly up to 46.1 µM; lipid storage change, negative = inhibition: at the top concentration
Outline: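 Laser-scanning cytometry quantifies lipid droplet accumulation (500–530 nm total intensity; droplet/cell object ratio) in oleic acid-fed (400 uM added) Drosophila S3 cells treated with a concentration series. 20 uM Triacsin C defined 100% inhibition.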
Potency is read from the fitted curve at half-maximal effect.

SMILES	lipid storage change, negative = inhibition	cell number change [%]	Potency	outcome
O=C(O)CCC(=O)N1CCc2cc(S(=O)(=O)NCc3ccc(Cl)cc3)ccc21	2.28% (inactive)			
CCCn1c(N)c(N(CCOC)C(=O)/C=C/c2ccc(C(=O)OC)cc2)c(=O)[nH]c1=O	-7.54% (inactive)	-4.64		
COc1ccccc1Nc1nc(N)nc(CSC(=S)N2CCC(C)CC2)n1	15.2% (inactive)	8.57		
CC(C)(C)C(=O)CC1(O)C(=O)N(Cc2ccc(Cl)cc2)c2ccccc21 (configuration not stated)	2% (inactive)	7.61		
CC(=O)Nc1cc(NC(C)=O)cc(C(=O)OCC(=O)N2CC(C)OC(C)C2)c1 (configuration not stated)		-18.5	25.9 µM (active)	
O=[N+]([O-])c1cc(C(F)(F)F)ccc1N1CCC(O)CC1	3.91% (inactive)	9.29		
Cn1c2ccccc2c(=O)c2ccc(-c3ccc4c(c3)OCO4)cc21	-10.8% (inactive)	-21		
COc1ccccc1CNC(=O)CN(C)S(=O)(=O)c1ccc2c(c1)c(=O)n(C)c(=O)n2C			9.2 µM (active)	
COC(C[C@H](O)[C@H](C)[C@H](O)COCc1ccccc1)OC		11.5		inactive
COCCOC(=O)c1c(NC(=O)COC(=O)c2ccc(C)o2)sc(C(N)=O)c1C	-24.5% (inactive)	-10.2		
CCCC(=O)NCCSC	5.9% (inactive)	-17.4		
O=C(Cn1nnc(-c2ccc(OCc3ccccc3F)cc2)n1)N1CCOCC1	-1.79% (inactive)	-16.4		
Cc1c(OC(C)C(=O)NCC(O)c2ccccc2)ccc2c3c(c(=O)oc12)CCCC3 (configuration not stated)		9.43	29.1 µM (active)	
Cc1ccc(SCc2nc3ccccc3n2CC(=O)Nc2c(C)cccc2C)cc1	-6.68% (inactive)	5.98		
COCCCNC(=O)CSc1nc2ccccc2c(=O)n1Cc1ccc2c(c1)OCO2	23.2% (inactive)	-4.93		
Cc1cc(OCC(=O)NCc2nc(-c3ccccc3)no2)c(C)cc1Br	7.66% (inactive)	8.52		
Cc1ccc2nc3c(c(Nc4ccccc4)c2c1)CCC3	3.77% (inactive)			
Cc1cccc(NC(=O)CSc2nc3[nH]ncc3c(=O)[nH]2)c1C	18% (inactive)	6.95		
Fc1ccccc1C(c1nnnn1C1CCCC1)N1CCN(Cc2ccccc2)CC1 (configuration not stated)	-1.04% (inactive)	-15.7		
N=c1c(S(=O)(=O)c2ccc(Cl)cc2)cc2c(=O)n3ccccc3nc2n1C1CCCC1			13 µM (active)	
O=S(=O)(NC1=NCCC1)c1ccc(F)cc1		8.19	20.6 µM (active)	
O=C1Nc2ccc(Br)cc2C1(O)c1ccccc1 (configuration not stated)	3% (inactive)	20.9		
CN(c1ccc(C(=O)N2CCOCC2)cc1)S(C)(=O)=O		-14.6	25.9 µM (active)	
CC(=O)c1ccc(NC(=S)NC(=O)/C=C/c2ccco2)cc1	9.91% (inactive)	-2.35		

SMILES	lipid storage change, negative = inhibition	cell number change [%]	Potency	outcome
CCOC(=O)Cc1csc(SCC(=O)Nc2cccc(Cl)c2)n1	-3.77% (inactive)	13.5		
CCN(CC)CCCN(C(=O)Cn1nnc(-c2ccc(OC)c(OC)c2)n1)C(C(=O)NC(C)(C)C)c1ccc(F)cc1 (configuration not stated)		-0.835		inactive
Cc1ccccc1C(=O)NC1CCN(Cc2nnnn2C(C)(C)C)CC1				inactive
CCOc1ccc(NC(=O)CCC(=O)NNC(=O)c2ccc(Br)o2)cc1		5.86	6.51 µM (active)	
COc1cccc(NC(=O)c2oc3ccc(S(=O)(=O)N4CCOCC4)cc3c2C)c1	5.07% (inactive)	4.15		
CCCCN(C(=S)NC(=O)c1ccccc1)c1c(N)n(Cc2ccccc2)c(=O)[nH]c1=O	-6.94% (inactive)	-12.7		
CC1=C(C(=O)OCc2ccccc2)C(c2cccc([N+](=O)[O-])c2)NC(=O)N1 (configuration not stated)	5.58% (inactive)	10.6		
O=C(CSc1ccc2ccccc2n1)NCc1ccc2c(c1)OCO2	19.1% (inactive)	26.9		
Nc1[nH]nc2nc(N3CCOCC3)nc(-c3ccccc3)c12	0.177% (inactive)	-23.8		
COc1ccc(NC(=O)CN2CCCN(S(=O)(=O)c3ccc(F)cc3)CC2)c(OC)c1	0.193% (inactive)	0.557		
CCN(CC)CCNC(=O)CCn1nc(-c2ccc(Cl)cc2)ccc1=O		9.34		inactive
COC(=O)c1ccc(NC(=O)CSc2nc(=O)n3cccc(C)c3n2)cc1	8.53% (inactive)	-5.09		
Cc1ccc2[nH]c(=O)c(CN(C)C(=O)c3cccs3)cc2c1	-3.04% (inactive)	-11.8		
COc1ccc(N2CCN(C(=O)Cn3c(=O)c4cccn4c4cccnc43)CC2)cc1		25.5		inactive
O=C(Cn1cnc([N+](=O)[O-])n1)NCCO	-0.893% (inactive)	0.588		
COc1cccc(CNC(=O)CC2Sc3ccccc3NC2=O)c1 (configuration not stated)	-8.39% (inactive)			
COc1cccc(C2=NOC(C(=O)Nc3ccc4c(c3)OCO4)C2)c1 (configuration not stated)		7.67		inactive
Cc1onc(-c2c(F)cccc2Cl)c1C(=O)ONC(=O)c1ccccc1		10.6		inactive
CCOc1ccc(/C=C2/Sc3ccc(C(=O)N4CCOCC4)cc3N(C)C2=O)cc1OC		-3.07	20.6 µM (active)	
O=C(CSc1nnc(Cn2c(=O)sc3ccccc32)n1-c1ccccc1)N1CCCC1	4.03% (inactive)	-5.75		
CCc1nn(C(CC)C(=O)NCc2cccc(OC)c2OC)c(=O)c2cc3occc3n12 (configuration not stated)		-13.5	10.3 µM (active)	
CCc1ccc(NS(=O)(=O)c2cccs2)cc1				inactive
COCc1cc(CN2CCN(Cc3ccsc3)C(CCO)C2)ccc1OC (configuration not stated)	-2.77% (inactive)	9.7		
